Sampled rows, rich in hits. Any-hit rate of the full collection: about 3%.
SENP8 block-1 = human SENP8 protease inhibitors, primary screen, biochemical, fluorescence, Nedd8 protein substrate, uHTS; inhibition, % at 20 µM; recombinant SENP8; Sentrin-specific protease 8 (Homo sapiens), Q96LD8; 0.64% of 360,000 active; in the data active means inhibition mostly above about 40%, no sharp cut-off; inactive means mostly below about 27%
PPC-1+TRAIL kill = compounds killing PPC-1 cancer cells with TRAIL present, primary screen, TRAIL potentiator project, ATPLite luminescence, uHTS. PPC-1 cells + TRAIL, ATPLite viability luminescence. cell killing (% activity), % at 4 µM or 5 µM. 0.41% of 220,000 active;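 active means cell killing above 50% in the first pass at 4 µM, then a duplicate retest at 5 µM averaging 50% or more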;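 further: plate controls were cells with TRAIL plus DMSO for no effect and medium-only wells lacking cells for full effect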
SENP7 block = SENP7 protease inhibitors, primary screen, biochemical, luminescence, uHTS; inhibition, % at 5 µM; 1.5% of 330,000 active; AID 434973, 2010; recombinant SENP7, Z-RLRGG-aminoluciferin luminescence, 40 min;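 active means inhibition above about 50% at the single test dose, limit read from the data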;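 further: plate controls were DMSO with enzyme for no effect and no enzyme buffer wells for full effect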
Target sequence (Q9BQF6 706-1050 limits assumed): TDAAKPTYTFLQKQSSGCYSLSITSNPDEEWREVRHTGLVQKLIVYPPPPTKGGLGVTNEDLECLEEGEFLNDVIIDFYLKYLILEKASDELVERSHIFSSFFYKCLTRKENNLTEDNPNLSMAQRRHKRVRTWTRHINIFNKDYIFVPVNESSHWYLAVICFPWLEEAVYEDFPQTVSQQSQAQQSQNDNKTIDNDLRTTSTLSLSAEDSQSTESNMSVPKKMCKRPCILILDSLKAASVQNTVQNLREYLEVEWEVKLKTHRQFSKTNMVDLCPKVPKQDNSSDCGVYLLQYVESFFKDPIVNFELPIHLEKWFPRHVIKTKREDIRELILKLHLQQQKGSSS
SENP6 block = SENP6 protease inhibitors, primary screen, biochemical, luminescence, uHTS; Sentrin-specific protease 6 (Homo sapiens), Q9GZR1; Recombinant SENP6 catalytic domain, aminoluciferin luminescence; inhibition, % at 10 µM; 1.8% of 330,000 active;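 active means inhibition above about 50% at the single tested dose, limit read from the data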;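 further: plate controls were DMSO wells with enzyme for no effect and DMSO wells lacking enzyme for full effect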
C8 TRAIL sens = viability loss with TRAIL in NB7+C8 cells, primary screen, TRAIL sensitizer project, cell-based, ATPlite luminescence | inhibition (viability loss, TRAIL sensitization), % at 10 µM | 1% of 360,000 active | AID 624354, 2012;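 active means compounds causing at least 50% loss of cell viability in the single-dose screen, relative to plate controls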
SENP8 block-2 = SENP8 protease inhibitors, primary screen, biochemical, luminescence; purified SENP8, Z-RLRGG-aminoluciferin cleavage; AID 2540, 2010; 1.2% of 330,000 active; inhibition, % at 10 µM; in the data active means inhibition above about 50%
SENP8 confirm = SENP8 protease inhibitors, retest, confirmation, biochemical, luminescence, single concentration; inhibition, % at 12.5 µM; Recombinant SENP8, Z-RLRGG-aminoluciferin luminescence, 60 min; 40% of 6,200 active; shares compounds with SENP7 block;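 active means mean inhibition across replicates above about 50%, limit read from the data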
SENP6 conf = SENP6 protease inhibitors, confirmation, biochemical, luminescence, single concentration. inhibition, % at 12.5 µM. recombinant SENP6, Z-RLRGG-aminoluciferin luminescence. AID 488915, 2010. 58% of 6,200 active. shares compounds with SENP7 block
SENP7 confirm = SENP7 protease inhibitors, retest, confirmation, biochemical, luminescence, single concentration. shares compounds with SENP7 block. recombinant SENP7, Z-RLRGG-aminoluciferin luminescence, 40 min. inhibition, % at 12.5 µM. 69% of 6,200 active. AID 488917, 2010
Casp3 select = caspase-3 protease inhibitors, confirmation, selectivity assay for SENP inhibitor project, biochemical, single concentration; shares compounds with SENP7 block; purified caspase-3, Z-DEVD-aminoluciferin luminescence, 60 min; inhibition, % at 12.5 µM; 60% of 6,200 active; AID 488918, 2010;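 active means mean inhibition above about 50%, limit read from the data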;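 further: plate controls were enzyme with DMSO for no effect and wells without caspase-3 for full effect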
Luc interf = luminescence interference (SENP counter-screen); shares compounds with SENP7 block; Pre-incubated SENP8/Z-RLRGG-aminoluciferin, luciferase luminescence interference; inhibition, % at 12.5 µM; 39% of 6,200 active; AID 488919;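 active means mean inhibition above about 50% when retested at one dose, limit read from the data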;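 further: plate controls were DMSO wells with completed reaction for no effect and substrate without enzyme for full effect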
* = called active by the depositor; · = no result shown.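 How the source made its calls, unless noted: active means mean inhibition above about 50% in the one-dose retest (limit read from the data); inactive means the rest.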

SMILES	SENP8 block-1	PPC-1+TRAIL kill	SENP7 block	SENP6 block	C8 TRAIL sens	SENP8 block-2	SENP8 confirm	SENP6 conf	SENP7 confirm	Casp3 select	Luc interf
O=C(COc1ccccc1)Nc1nccs1	-4	37	6	75*	-3	61*	-3	61*	90*	90*	74*
O=C1Nc2ccccc2SC1c1ccccc1 (stereo unspecified)	11	·	·	·	-2	·	·	·	·	·	·
CCC(=O)Nc1nc2ccc([N+](=O)[O-])cc2s1	21	24	2	7	16	-11	·	·	·	·	·
CN(C)CCCN(C(=O)COc1ccccc1)c1nc2c(F)cccc2s1	18	10	61*	12	-30	-1	-29	-17	-7	-10	-12
O=C(NCc1cc(C(F)(F)F)ccc1Cl)c1cccc2c1C(=O)c1ccc(-c3ccc(OC(F)(F)F)cc3)cc1S2(=O)=O	·	·	12	0	·	-4	·	·	·	·	·
CC1(C)CC(=O)C2=C(C1)OC(N)=C(C#N)C2c1ccccc1[N+](=O)[O-] (stereo unspecified)	-160	-1	1	7	-2	4	·	·	·	·	·
COc1c(Cl)cccc1-c1cn2ccccc2n1	-413	39	93*	93*	73*	89*	93*	93*	101*	92*	44
CC(=O)N(C)c1ccc(NC(=O)Nc2ccccc2C)cc1	16	12	58*	63*	15	33	40	41	79*	83*	63*
COc1cc(/C=C2\C(=O)N(c3ccc(S(N)(=O)=O)cc3)N=C2C)ccc1OC(=O)c1ccco1	57*	16	70*	76*	0	26	12	35	-2	5	-1
O=C(COC(=O)c1cc(Br)ccc1O)c1ccc(F)cc1	-37	·	-13	-9	5	-2	·	·	·	·	·
c1ccc(Cn2nc(-c3ccccc3)nc2-c2ccccc2)cc1	11	9	41	62*	-7	47	45	38	74*	29	17
COc1ccc2nc(Nc3ccc4c(c3)OCO4)sc2c1	30	39	58*	9	5	-22	3	2	22	29	19
CCOC(=O)C(C(=O)Cc1ccccc1)c1ccccc1 (stereo unspecified)	1	·	·	·	-4	·	·	·	·	·	·
CC(=O)Nc1ccc(-c2ccnc3c2CC(C)(C(=O)Nc2cccc(Oc4ccccc4)c2)O3)cc1 (stereo unspecified)	-14	·	·	·	32	·	·	·	·	·	·
Cc1cc(C)n2[nH]c(=O)c(N=Nc3ccccc3)c2n1	29	29	-7	-26	-1	-10	·	·	·	·	·
Cc1ccc(NC(=O)Nc2ccccc2C(=O)NCc2ccccc2)cc1	-145	6	73*	25	18	42	13	19	76*	56*	48
CCOC(=O)c1ccc(Nc2cnc3ccccc3n2)cc1	-332	24	56*	18	-17	-14	7	20	63*	11	8
CCOC(=O)C1CCCN(C(=O)CSc2nnnn2C)C1 (stereo unspecified)	14	·	9	-9	0	1	·	·	·	·	·

Bioassay records (PubChem BioAssay)
